Laboratory results taken from the supplement of paper PMC3334620.
Whole data set: some 33,000 sequences, median “E-score (-0.5 to 0.5)” near -0.0014, cut for the highest 2% near 0.25. This excerpt belongs to a sample that is enriched for the highest values.

Target: T1, Cad1 (UniProt P24813)
T1 sequence: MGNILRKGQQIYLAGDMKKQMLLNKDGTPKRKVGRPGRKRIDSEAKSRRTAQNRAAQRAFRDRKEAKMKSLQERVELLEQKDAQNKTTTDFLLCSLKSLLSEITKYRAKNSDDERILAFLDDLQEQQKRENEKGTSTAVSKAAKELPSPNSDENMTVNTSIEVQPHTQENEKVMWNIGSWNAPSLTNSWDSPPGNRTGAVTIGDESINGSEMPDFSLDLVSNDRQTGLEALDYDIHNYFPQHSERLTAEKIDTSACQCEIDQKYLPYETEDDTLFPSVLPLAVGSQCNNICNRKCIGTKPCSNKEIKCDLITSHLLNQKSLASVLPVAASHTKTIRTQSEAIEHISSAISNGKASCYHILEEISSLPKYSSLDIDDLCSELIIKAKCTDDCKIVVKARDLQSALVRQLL
Assay: PBM E-score (8-mer binding enrichment) (E-score (-0.5 to 0.5)); higher = stronger / more preferred TF binding
Conditions: protein concentration: 100 nM; construct: GST-full length
Experimental: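 Universal 'all 10-mer' protein binding microarrays (Agilent AMADID 015681) probed with GST-tagged S. cerevisiae TFs (full-length or DBD) made by in vitro transcription/translation (PURExpress), about 100-200 nM. Bound TF was detected with fluorescent anti-GST. Each ungapped 8-mer (which stands for itself and its reverse complement) is scored by the PBM enrichment score (E-score), a modified Wilcoxon-Mann-Whitney statistic from -0.5 to +0.5, computed with the Universal PBM Analysis Suite. Scale: above 0.35 generally sequence-specific binding.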

Sequence | PBM E-score
ACTCGTAA | 0.292
ACAAATAT | 0.262
ACAAAGTA | 0.193
AAACGAAT | 0.017
TATACTGA | 0.288
TCTAAAAA | -0.0235
CTGTTGGC | -0.202
CGCGAAGA | 0.273
TAACTCGA | 0.275
GCATTTAA | 0.0157
ATCCGTAC | 0.177
AAACTAAG | 0.166
GTAATCCA | 0.277
ATTTATAA | 0.341
ATAAGCTA | -0.0126
AGCGCGTA | 0.284
AATATTCT | 0.126
ACCATCAG | -0.00772
AATTGATG | 0.251
TGCGAAAA | 0.266
CAAATGGG | 0.0861
AACAAATA | 0.186
CCAGTGCC | -0.0306
ACTGTAAT | 0.111
CTGAGGCC | -0.0469

Sequence | PBM E-score
AATTATAA | 0.276
ATAATGAA | 0.166
TACAACTA | 0.0174
AGACTTGA | -0.0266
CCTGACAA | -0.0066
ATCGATTG | 0.299
ACGGACCT | -0.0269
TAAGCACA | 0.295
TCAACGAA | 0.0907
TTGACCAA | 0.0548
CTAATTAA | 0.147
AGTCCAGC | -0.112
CCAGCCAG | -0.207
GCTAAGCC | -0.109
ACGGAACC | 0.218
CTGATTTA | 0.0612
AAAATAAC | -0.0367
CTGGCCAG | -0.159
AACGAGCA | -0.0102
CAGAGCAA | -0.0906
CGCTAGAG | -0.115
AATTTTAA | 0.249
AATTTGCG | 0.173
AATTAATT | 0.285
AGATTAAT | 0.16

Sequence | PBM E-score
TACGGATA | 0.116
ACTAACAT | 0.255
ATGATTGA | 0.0737
ATGATGCA | 0.222
GATTGACC | -0.149
ACCATCTG | -0.0991
CATGTAAG | 0.129
AGTTATAT | 0.101
GCGGGTAC | 0.0345
CTATCATA | 0.148
GGACAAAA | 0.0884
TCTTAGCA | -0.0984
CACAGTAG | -0.0343
TATCGCGA | 0.259
AATATGGA | 0.0714
GGCACCTA | -0.156
AAGCCGGT | -0.024
AACGCACC | -0.0282
AATTAGAT | 0.252
CCTATTAA | -0.00224
AATCCGGC | 0.104
CAGAGGGC | -0.213
TAGCGCAA | 0.207
ATCAGAAG | -0.0366
CTAGAGAC | -0.243

Sequence | PBM E-score
TAGAACTA | 0.0157
TCGTTAGA | 0.0445
GTGAGTAA | 0.129
CGATCACG | 0.273
CGGCTCCA | -0.0781
CATAATGA | 0.0454
CTCGGGGA | -0.0482
TCATGTCA | 0.139
ACTATTTG | 0.101
TACATATA | 0.252
ACTTTGGC | -0.0521
CTGAAGAA | -0.18
AGCTAGCT | 0.162
AGCGCGCC | 0.082
CGTTGGAC | -0.137
CTACTGCC | -0.162
ACACGAAA | 0.257
ATAGACCG | -0.0498
AGTACGAA | 0.22
GATTGAGC | 0.0444
CCCGGAAA | 0.134
CTTAAGCC | 0.00617
CCCGCGCA | 0.106
CCTTATTA | 0.211
CTAAGACC | -0.0662

Sequence | PBM E-score
CTGTAGCC | -0.0863
ATAATTGG | -0.0135
TAAGAACA | 0.275
AGGCGCGC | 0.161
CACTAGAA | -0.0573
TCAGCACA | 0.172
CCGTTCCC | -0.0828
CATATTCG | 0.129
AAATAAAT | 0.314
CTTACAAC | 0.118
CGTGATTA | 0.303
CTAGCCCC | -0.0928
CGTACACG | 0.0454
AAATACCC | 0.136
GACTAACA | 0.218
ATTAGATG | 0.263
AAGTAACA | 0.0629
ATATTACG | 0.24
GACAGCGC | 0.14
TACGCTCA | -0.0567
TATCAACA | 0.0364
GACCACGA | 0.0423
CTTATTTA | -0.00667
TGACGTCA | 0.334
AAATTTAT | 0.171

Sequence | PBM E-score
ACGCTGTC | -0.187
AGGGGTCA | -0.304
AAAATTAA | 0.209
GGAGCGTA | 0.0102
ATAGCCCA | 0.062
ATAAATTA | 0.364
GTCAGCAA | 0.295
AATGCCGT | 0.107
CACAGGAC | -0.0449
ACACGCGT | 0.258
CCCGCGCC | -0.118
TGCACTAA | 0.32
AACGGATG | -0.0154
ATGTTTTA | 0.0134
GTTAATTA | 0.23
GGAAGAAA | -0.0518
AGAGAGGC | -0.297
ATCGAACG | -0.0756
CATCTCCA | 0.09
GGTGTTAA | 0.0749
GGTCGACA | 0.0882
ATAATATA | 0.227
AGGCCAAT | -0.0024
AGCTATTC | -0.215
AGCGCTGG | 0.191

Sequence | PBM E-score
CTAAGCAA | 0.0503
ATAGATAA | 0.125
CTCCATGA | 0.0675
CATCCTCG | 0.0642
CCCGTATC | -0.15
TTATATAA | 0.427
GGCGCTGA | -0.0921
CACTGCGC | -0.0286
CACTAAAA | 0.19
AAGATCCA | -0.089
AATAGCGG | -0.0047
AGTTCATC | 0.0446
CCGGACTA | -0.0508
CCTCGCGA | 0.121
CGATCGAA | 0.106
AGCTCGCA | 0.0143
CGAGCGAC | 0.0243
AATCAGCG | 0.211
TTACCTAA | 0.334
GGCAACCC | -0.174
CCACGTGC | 0.00023
AAAATATA | 0.208
AGAGTGCT | 0.0363
ATACGTAT | 0.298
